The text below walks through data of PubChem BioAssay.

Molecules are shown by their SMILES.

For this test, the system named is Noggin (protein binding on small-molecule microarray). The test is described as follows: small molecules binding Noggin protein – biochemical, 635/667 nm fluorescence, primary screen (AID 1095).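 Further: score merges 667 nm feature fluorescence with signal to noise over triplicate slides.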 As to conditions: 635 nm fluorescence, higher = more signal.
In the case of `CC(C)CN1CCc2nc(-c3ccccc3)c3c(c2C1)CO[C@@H](C)C3`, the composite z-score turned out to be 1.5.

In the case of `COCC#Cc1ccc([C@@H]2N[C@H](C(=O)O)CC[C@H]2C)cc1`, the composite z-score came to 0.165.

The molecule `C[C@@H](c1ccccc1)N1C(=O)[C@H]2[C@H]3[C@H](O)[C@H](O)CC(=NOC[C@@H](O)COCc4ccco4)[C@H]3CC[C@H]2C1=O` had a composite z-score of 0.412.

For the molecule `CCOC(=O)[C@H](CC(C)C)NC(=O)CCC1CC(OC(=O)NCc2ccc3c(c2)OCO3)CC2(CCCC(COC(=O)NCCc3ccc(Cl)cc3)O2)O1` (stereo partly specified), the composite z-score was determined as 0.553.

The molecule `C#CCCCON=C1C[C@@H](O)[C@@H](O)[C@@H]2[C@@H]3C(=O)N(C4CCCCC4)C(=O)[C@@H]3CC[C@@H]12` came in with a composite z-score of 0.454.

With `CC(C)=CCCC(C)=CCON=C1C[C@@H](O)[C@@H](O)[C@@H]2[C@@H]3C(=O)N(c4cccc(Oc5ccccc5)c4)C(=O)[C@@H]3CC[C@H]12`, the composite z-score was found to be 0.485.

`COc1ccc(O[C@H]2C=C[C@@H](C#Cc3ccccc3)O[C@@H]2CO)cc1`: the composite z-score stood at 1.15.

On to `CCCNC(=O)OC[C@H]1O[C@H](CCON=C[C@@H](NS(=O)(=O)c2ccc(C)cc2)[C@H](C)C=CCC(=O)OC)C=C[C@@H]1Oc1ccc(OC)cc1`, for which the composite z-score is 0.0599.

The molecule `COC(=O)[C@H](C)NC(=O)CCC1CC(OC(=O)NCc2cccc3ccccc23)CC2(CCCC(COC(=O)NCCCN3CCCC3=O)O2)O1` (stereo partly specified) came in with a composite z-score of 0.79.

As to `COC(=O)[C@H](C)NC(=O)CCC1CC(OC(=O)NCCc2ccc(F)cc2)CC2(CCCC(COC(=O)NCC3CCCCC3)O2)O1` (stereo partly specified), the composite z-score was found to be 0.883.

The molecule `COC(=O)[C@H](C)NC(=O)CCC1CC(OC(=O)NCc2ccc3c(c2)OCO3)CC2(CCCC(COC(=O)NCCc3ccc(Cl)cc3)O2)O1` (stereo partly specified) registered a composite z-score of 0.621.

Molecule `COc1ccc(COC(=O)NN=C2C[C@@H](O)[C@@H](O)[C@@H]3[C@@H]4C(=O)N([C@@H](C)c5ccccc5)C(=O)[C@@H]4CC[C@@H]23)cc1` gave a composite z-score of 0.574.

The molecule `COc1ccc(O[C@H]2C=C[C@@H](c3ccccc3)O[C@@H]2COC(=O)CCC(C)=NOC[C@@H](O)COCc2ccco2)cc1` returned a composite z-score of -1.66.

On to `CCN1C(=O)[C@H]2[C@H]3[C@H](O)[C@H](O)CC(=NOCC(C)C)[C@H]3CC[C@H]2C1=O`, for which the composite z-score was found to be 0.569.

As for `CC(=O)OC[C@H]1O[C@H](C#CCC2CCCCC2)C=C[C@@H]1OC(C)=O`, the composite z-score was found to be 0.598.

The molecule `CCN1C(=O)[C@H]2[C@H]3[C@H](O)[C@H](O)CC(=NOC[C@@H](O)[C@H]4O[C@@H]5OC(C)(C)O[C@@H]5[C@H]4O)[C@@H]3CC[C@H]2C1=O` displayed a composite z-score of 0.0713.

For the molecule `C[C@@H]1CC[C@@H](C(=O)O)N[C@H]1c1cccc(N2CCOCC2)c1`, the composite z-score came to 0.377.

Regarding `CCOC(=O)NN=C1C[C@@H](O)[C@@H](O)[C@@H]2[C@@H]3C(=O)N(c4ccc(F)cc4F)C(=O)[C@@H]3CC[C@H]12`, the composite z-score amounted to 0.555.

For the molecule `CCC1=NOC(CCC2CC(OC(=O)NCc3cccc4c3OCO4)CC3(CCCC(COC(=O)NCCc4ccc(Cl)cc4)O3)O2)C1` (stereo unspecified), the composite z-score was found to be 0.379.

With `CCOC(=O)CCN1C(=O)[C@H]2[C@H]3[C@H](O)[C@H](O)CC(=NO[C@@H]4O[C@H](CO)[C@@H](O)[C@H](O)[C@H]4O)[C@@H]3CC[C@H]2C1=O`, the composite z-score amounted to 0.381.

As for `CCOC(=O)[C@H](CC(C)C)NC(=O)CCC1CC(OC(=O)NCc2ccc3c(c2)OCO3)CC2(CCCC(COC(=O)NCc3ccccc3)O2)O1` (stereo partly specified), the composite z-score turned out to be 0.684.

In turn, `CC(C)C(=O)N[C@H]1CCCN1C(=O)C=Cc1ccccc1` had a composite z-score of 1.13.

As for `COC(=O)[C@H](C)NC(=O)CCC1CC(OC(=O)NCc2cccc3ccccc23)CC2(CCCC(COC(=O)NCc3ccccc3)O2)O1` (stereo partly specified), the composite z-score was 0.478.

With `CCOC(=O)[C@H](CC(C)C)NC(=O)CCC1CC(OC(=O)NCCc2ccc(F)cc2)CC2(CCCC(COC(=O)NCc3cccc4ccccc34)O2)O1` (stereo partly specified), the composite z-score stood at 0.261.

With `COC(=O)CC=C[C@@H](C)[C@@H](C=NOC(C)CN1CCCCc2nc(C)c(C)cc21)OC` (stereo partly specified), the composite z-score was determined as 0.946.

Regarding `CCN1C(=O)[C@H]2[C@H]3[C@H](O)[C@H](O)CC(=NOC[C@@H](O)COCc4ccco4)[C@H]3CC[C@H]2C1=O`, the composite z-score stood at 1.79.

Regarding `COCCNC(=O)OCC1CCCC2(CC(OC(=O)NCc3cccc4ccccc34)CC(CCC(=O)N[C@@H](C)C(=O)OC)O2)O1` (stereo partly specified), the composite z-score stood at 1.18.

As to `CC(=O)OC[C@H]1O[C@@H](ON=C(C)CCN2CCCCc3nc(C)c(C)cc32)[C@H](OC(C)=O)[C@@H](OC(C)=O)[C@@H]1OC(C)=O`, the composite z-score turned out to be 0.708.

In the case of `O=C1C=C[C@@H](O)[C@@H]2[C@@H]3C(=O)N(c4cccc(Oc5ccccc5)c4)C(=O)[C@@H]3CC[C@@H]12`, the composite z-score was found to be 0.403.

Take `CCOC(=O)[C@H](CC(C)C)NC(=O)CCC1CC(OC(=O)NCCc2ccc(F)cc2)CC2(CCCC(COC(=O)NCCOC)O2)O1` (stereo partly specified): the composite z-score amounted to 0.382.

In turn, `CCN1C(=O)[C@H]2[C@H]3[C@H](O)[C@H](O)CC(=NOC(C)CN4CCCc5nc(C)c(C)cc54)[C@@H]3CC[C@H]2C1=O` (stereo partly specified) showed a composite z-score of 1.16.

Consider `CC(C)=CCCC(C)=CCON=C1[C@H]2CCn3c(=O)n(-c4ccccc4)c(=O)n3[C@H]2[C@H](O)[C@@H]2O[C@H]12`, for which the composite z-score amounted to 0.59.

In turn, `O=C1C=C[C@@H](O)[C@@H]2[C@@H]3C(=O)N(Cc4ccccc4)C(=O)[C@@H]3CC[C@@H]12` displayed a composite z-score of 0.562.

With `CCCCOC(OCCCC)C(O)CSc1ccc2ccccc2c1` (stereo unspecified), the composite z-score was determined as 0.542.

Turning to `CC[C@@H](c1ccccc1)n1c(=O)n2n(c1=O)[C@H]1[C@H](O)[C@@H]3O[C@@H]3C(=NOCc3ccccc3)[C@H]1CC2`, the composite z-score came out at 1.3.

For the molecule `CC(CCN1CCCc2nc(C)c(C)cc21)=NOC[C@@H](C)[C@H](OCc1ccccc1)C(C)C`, the composite z-score is -0.187.
